Data from PubChem BioAssay (NCI).
Values joined by “and” are separate entries in the source; they are usually repeats but may differ in a detail not shown here. Equal values may be shown once. Compounds without any hit were thinned out: in the full panel of roughly 83,000, 20% have a hit.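 Percent growth is the endpoint: 0 to 100 indicates growth inhibition (40 means 60% inhibition), 0 means no net growth, and negative values indicate cell death.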 Active and inactive are the calls of the source.

Tested on: HT29 colon
Experiment: NCI-60 one-dose screen, 48 h (100 = growth as untreated, 0 = no growth, -100 = all killed)
Settings: 10 µM unless noted
Experimental: Growth inhibition of the HT29 human tumor cell line is measured as a screen for anti-cancer activity. Cells are grown in 96 well plates and exposed to the test compound for 48 hours. Compounds are tested at a single concentration, which is 10^-5 M for most compounds. The reported endpoint is percent growth (GI% or GIPRCNT), where numbers from 0 - 100% represent growth inhibition, and numbers from -100% - 0 represent cell death. For example, a value of 40 represents 60% growth inhibition. A value of 0 means no net growth occurred over the course of the experiment. A value of -40 indicates 40% of cells at the beginning of the experiment died by the end of the experiment. A value of -100 means all cells are dead at the end of the experiment.
NCI-60 Human Tumor Cell Lines Screen was performed using the standard one-dose NCI protocol, which is described in more detail at https://dtp.cancer.gov/discovery_development/nci-60/default.htm.
Compounds with GIPRCNT values below 10 were considered active. Activity score was based on GIPRCNT using the following formula: […]
Score is 0 for GIPRCNT values of 100 or above, 50 for GIPRCNT values of 0, and 100 for GIPRCNT values of -100.

Compound | growth
Cc1nnc(NC/C=C/c2ccccc2)s1 | 107% (inactive) and 116% (inactive)
CN(C)c1ccc(C(Cc2ccc3ccccc3n2)Cc2ccc3ccccc3n2)cc1 | 0.736% (active) and 59.7% (inactive)
COc1cc(Nc2nc3ccccc3nc2NS(=O)(=O)c2ccc(NC(=O)c3ccc(C)c(OC)c3)cc2)cc(OC)c1 | 53.7% (inactive) and 5.41% (active)
O=[N+]([O-])c1ccc(/C=N\NC(=S)Nc2ccc(F)cc2)cc1 | 93.9% (inactive) and 95.1% (inactive)
NC(=O)c1ccccc1OCC(O)CO (stereo not given) | 105% (inactive)
O=C1c2ccccc2C(=O)c2c(NCCNCCO)ccc(NCCNCCO)c21 | 2.99% (active) and 16.2% (inactive) and 14.9% (inactive)
CCCCCn1sc(=O)n(Cc2ccc(CNC(=O)C(C)c3ccc(CC(C)C)cc3)cc2)c1=O (stereo not given) | 112% (inactive) and -52.1% (active)
CC(=O)Oc1cc(C(=O)O)cc(OC(C)=O)c1OC(C)=O | 114% (inactive) and 96.5% (inactive)
O=C1OC(Oc2ccc(Br)cc2)(c2ccccc2)c2ccccc21 (stereo not given) | 74.6% (inactive) and 70.6% (inactive)
CCN(CC)CCCC(C)Nc1ccnc2cc(Oc3ccccc3)ccc12 (stereo not given) | 30.1% (inactive)
CCC(O)c1ccccc1 (stereo not given) | 104% (inactive) and 105% (inactive)
O=[N+]([O-])c1ccccc1N(S(=O)(=O)c1ccccc1)S(=O)(=O)c1ccccc1 | 109% (inactive) and 103% (inactive)
COC(=O)[C@H]1CCCN1C(=O)C1CCCN1C(=O)[C@@H](Cc1ccccc1)NC(=S)Nc1cc(C(F)(F)F)cc(C(F)(F)F)c1 (stereo not given in full) | 111% (inactive) and 72.6% (inactive)
CCCCCN(CCCCC)CC(O)c1cc2c(c3ccccc13)CCCC2 (stereo not given) | 15.4% (inactive) and 16.2% (inactive)
O=C(Nc1cccc(-n2ccc3c(NC(=O)c4ccccc4)nccc32)c1)c1ccc(Cl)c(C(F)(F)F)c1 | 43% (inactive)
Cn1c(=O)c2[nH]c(CCCCCCCCc3nc4ccccc4[nH]3)nc2n(C)c1=O | 99% (inactive) and 85.6% (inactive)
CCN(CC)CCOc1ccc2c(c1)C(=O)c1cc(OCCN(CC)CC)ccc1-2 | 8.16% (active) and 6.92% (active)
CC1=CCC2CC1C2(C)C (stereo not given) | 114% (inactive) and 105% (inactive)
O=C(CN1CCOCC1)N1CCOCC1 | 91% (inactive)
OC(COc1cccc2ccccc12)CN1CCN(c2ccc(Cl)cc2)CC1 (stereo not given) | 82.9% (inactive) and 88.9% (inactive)

Compound | growth
CCOC(=O)Nc1ccc2c(c1)/C(=N\NC(N)=S)c1ccccc1-2 | 29.6% (inactive) and 25.8% (inactive)
CC1(c2ccc3ccccc3c2)CCC(=O)O1 (stereo not given) | 96.9% (inactive)
Nc1ccccc1Nc1ccccc1 | 118% (inactive) and 97.4% (inactive)
CC(C)(O)Cn1cc(-c2ccc3nc(OC4CC4)ccc3c2)c2c(N)ncnc21 | 74% (inactive) and 44.6% (inactive)
NC(=S)NN=C1CCC(C2CCCCC2)CC1 (stereo not given) | 90% (inactive) and 79.7% (inactive)
N=C1N=C(N)CS1 | 105% (inactive)
O=CC(O)C(O)C(O)CO (stereo not given) | 113% (inactive) and 102% (inactive)
CN1CCN(C2CCN(C(=O)Nc3cc(Oc4ccc(NC(=O)C5(C(=O)Nc6ccc(F)cc6)CC5)c(F)c4)ccn3)CC2)CC1 | -60.3% (active) and 46.5% (inactive)
C[N+](C)(C)CN1C(=O)c2ccccc2C1=O | 99.6% (inactive)
CC1CCCc2sc3nc(NNC(=O)c4cnccn4)n(-c4ccccc4)c(=O)c3c21 (stereo not given) | 22.4% (inactive) and 26.2% (inactive)
CCOc1ccc2c(S(=O)(=O)O)cccc2c1[N+](=O)[O-] | 105% (inactive) and 117% (inactive)
CCNC(=O)Nc1ccc(-c2nc3c(c(N4CCOC[C@@H]4C)n2)CCN(C2COC2)C3)cc1 | 49.7% (inactive) and 15.9% (inactive)
CC1=C(/C=C/C(C)=C/C=C/C(C)=C/C=N/NC(=S)NC(=S)N/N=C/C=C(C)/C=C/C=C(C)/C=C/C2=C(C)CCCC2(C)C)C(C)(C)CCC1 | -0.991% (active) and -29.3% (active)
O=C(O)CCCCc1ccc([N+](=O)[O-])cc1 | 105% (inactive) and 98.1% (inactive)
CCOc1ccc(Nc2c3ccccc3nc3ccccc23)cc1 | 98% (inactive) and 4.3% (active) and 10.5% (inactive)
CN(C)c1ccc2nc3ccc(=[N+](C)C)cc-3sc2c1 | 26.6% (inactive) and 19.8% (inactive) and 74.9% (inactive)
O=[N+]([O-])c1ccc(-n2[nH]nnc2=S)cc1 | 99.2% (inactive)
COc1ccc2cc3[n+](cc2c1OC)CCc1cc2c(cc1-3)OCO2 | 93.8% (inactive) and 74.1% (inactive)
CN1CCN(CCC=C2c3ccccc3Sc3ccc(S(=O)(=O)N(C)C)cc32)CC1 | 4.86% (active) and 4.22% (active)
Cc1nn(-c2ccc(Cl)cc2)c2ncnc(N/N=C/c3ccccc3O)c12 | 20.1% (inactive) and 31.1% (inactive)
